Test results taken from PMC5540273 (PLoS ONE, 2017).

Experiments:
Details in all cases: concentration: 1 μM,replicates: in singlicate; n = 1
[1] = system: FYN
[2] = system: GAK
[3] = system: T1, GCN2(Kin.Dom.2,S808G)
T1 construct: gene EIF2AK4

[4] = system: GRK1
[5] = system: T2, GRK2
T2 construct: gene ADRBK1

[6] = system: T3, GRK3
T3 construct: gene ADRBK2

[7] = system: GRK4
[8] = system: GRK7
[9] = system: GSK3A
[10] = system: GSK3B
[11] = system: T4, HASPIN
T4 construct: gene GSG2

[12] = system: HCK
[13] = system: HIPK1
[14] = system: HIPK2
[15] = system: HIPK3
[16] = system: HIPK4
[17] = system: HPK1
[18] = system: HUNK
[19] = system: ICK
[20] = system: IGF1R
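Further: KINOMEscan kinase panel screen.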

Row | Structure (SMILES) | %Inh [1] [%] | %Inh [2] [%] | %Inh [3] [%] | %Inh [4] [%] | %Inh [5] [%] | %Inh [6] [%] | %Inh [7] [%] | %Inh [8] [%] | %Inh [9] [%] | %Inh [10] [%] | %Inh [11] [%] | %Inh [12] [%] | %Inh [13] [%] | %Inh [14] [%] | %Inh [15] [%] | %Inh [16] [%] | %Inh [17] [%] | %Inh [18] [%] | %Inh [19] [%] | %Inh [20] [%]
1 | CC(C)c1nc(-c2cccc(NS(=O)(=O)c3ccccc3)c2)c(-c2ccnc(Nc3ccc4c(c3)CN(C)CC4)n2)s1 [GSK1649598] | 98.7 | 87 | 100 | 0 | 0 | 0 | 0 | 0 | 61 | 24 | 0 | 99.7 | 75 | 58 | 69 | 93.6 | 88 | 3 | 36 | 0
2 | Cn1ccc2ncnc(Oc3ccc(NC(=O)Nc4cc(C(C)(C)C)on4)c(Cl)c3)c21 | 35 | 13 | 0 | 16 | 62 | 1 | 0 | 8 | 0 | 0 | 5 | 66 | 36 | 34 | 0 | 28 | 30 | 2 | 15 | 15
3 | O=C(Nc1n[nH]c2cc(-c3ccco3)ccc12)C1CC1 [SB-737447] | 0 | 5 | 25 | 23 | 0 | 0 | 68 | 3 | 96.2 | 66 | 0 | 5 | 39 | 50 | 31 | 6 | 3 | 0 | 66 | 0
4 | O=C(Nc1cccc(Oc2ccc3nccn3n2)c1)Nc1cccc(C(F)(F)F)c1 | 31 | 4 | 27 | 0 | 0 | 0 | 1 | 0 | 0 | 0 | 0 | 27 | 7 | 33 | 1 | 17 | 0 | 22 | 0 | 3
5 | CN(c1ccc2c(c1)nc(NCc1ccc(F)cc1)n2C)c1ccnc(Nc2ccc(CS(C)(=O)=O)cc2)n1.Cl [GW813244] | 74 | 15 | 68 | 27 | 0 | 0 | 0 | 0 | 14 | 11 | 28 | 47 | 53 | 25 | 47 | 79 | 60 | 5 | 7 | 13
6 | Cc1cccc(-c2nc(Nc3ccncc3)c3sccc3n2)n1 [GW869641] | 0 | 13 | 5 | 0 | 17 | 11 | 15 | 42 | 0 | 40 | 44 | 25 | 21 | 13 | 37 | 13 | 16 | 20 | 32 | 8
7 | Cl.c1ccc(Oc2ccc(Nc3ccnc4cc(-c5ccc(CN6CCNCC6)o5)ccc34)cc2)nc1 [GW567142] | 82 | 68 | 0 | 0 | 10 | 0 | 0 | 0 | 19 | 0 | 0 | 84 | 0 | 0 | 7 | 10 | 0 | 1 | 0 | 0
8 | O=C(NOCC1CC1)c1cc(Br)c(F)c(F)c1Nc1ccc(I)cc1Cl | 0 | 0 | 10 | 30 | 0 | 0 | 0 | 0 | 33 | 0 | 0 | 8 | 20 | 0 | 0 | 0 | 14 | 8 | 0 | 0
9 | Cc1ccc(Nc2ccnc(Nc3ccc4c(c3)CS(=O)(=O)C4)n2)cc1O.Cl [GW579362] | 97.9 | 87 | 98.4 | 2 | 0 | 22 | 82 | 0 | 63 | 23 | 0 | 90 | 26 | 0 | 28 | 44 | 62 | 8 | 28 | 56
10 | C[C@@H](Oc1cc(-n2cnc3ccc(-c4ccncc4)cc32)sc1C(N)=O)c1ccccc1Cl [GSK483724] | 44 | 49 | 0 | 53 | 7 | 32 | 21 | 0 | 76 | 15 | 87 | 0 | 33 | 19 | 59 | 69 | 64 | 0 | 45 | 19
11 | c1ccc(Oc2ccc(Nc3ccnc4ccc(-c5ccccn5)cc34)cc2)cc1 [GW407034] | 62 | 17 | 1 | 0 | 0 | 46 | 16 | 0 | 7 | 9 | 0 | 71 | 0 | 0 | 0 | 0 | 25 | 0 | 16 | 5
